Shown are actives, neighbours in structure and some others; about 3.5% of the full set was active somewhere.
GPR151 ag – human GPR151 activation; PathHunter beta-arrestin GPR151 cells, luminescence; AID 1508602; Q8TDV0; hit rate 1% among 650,000; activation, % at 11.2 µM; in the data active = activation above about 4.9%;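 also: 0% = median of compound wells and 100% = cells with positive control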
TEAD-YAP inh – TEAD-YAP interaction inhibition | HEK-TIYL cells, TEAD-Gal4/YAP UAS-luciferase luminescence | inhibition, % at 9.12 µM | hit rate 1.4% among 640,000 | AID 1259422; in the data active = inhibition above about 32%;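 also: 0% = median of test compound wells and 100% = reference inhibitor wells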
MITF inh – blocks human microphthalmia-associated transcription factor | AlphaScreen MITF homodimerization, bead proximity signal | inhibition, % at 2.6 µM | hit rate 0.91% among 650,000; in the data active = inhibition above about 50%;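 also: 0% = vehicle wells with protein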
Target sequence (O75030 whole entry, looked up): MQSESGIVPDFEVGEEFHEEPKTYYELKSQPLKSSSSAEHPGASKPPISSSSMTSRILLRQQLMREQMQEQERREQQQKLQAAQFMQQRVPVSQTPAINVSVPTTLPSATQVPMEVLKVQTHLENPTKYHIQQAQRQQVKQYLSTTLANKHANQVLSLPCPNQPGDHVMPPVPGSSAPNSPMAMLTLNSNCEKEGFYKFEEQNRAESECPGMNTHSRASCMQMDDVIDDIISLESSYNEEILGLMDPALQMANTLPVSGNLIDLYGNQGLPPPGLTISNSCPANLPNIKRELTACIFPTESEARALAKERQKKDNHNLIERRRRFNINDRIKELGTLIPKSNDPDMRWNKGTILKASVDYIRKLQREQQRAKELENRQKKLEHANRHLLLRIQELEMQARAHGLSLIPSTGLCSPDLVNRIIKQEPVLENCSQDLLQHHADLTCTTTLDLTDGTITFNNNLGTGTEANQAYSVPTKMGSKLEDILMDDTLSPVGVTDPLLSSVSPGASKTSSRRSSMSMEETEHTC
FBW7 act – human FBW7 E3 ligase activation, primary screen | normalized activity (activation), % at 26.1 µM | hit rate 0.13% among 650,000 | AlphaScreen FBW7–phospho-cyclin E peptide binding, activator screen | Q969H0; in the data active = normalized activity above about 1.9%;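 also: purified mutant Fbw7 with reduced substrate affinity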
GPR151 confirm – confirmation of human GPR151 activators; GPR151 PathHunter beta-arrestin cells, luminescence, 90 min; % of EA-reagent control over plate median; AID 1508609; 6,700 tested, under 10 active; activation, % at 11.2 µM; shares compounds with GPR151 ag;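 active = mean percent activation across replicates above the confirmation screen cutoff of 4.91%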
GPR119 ag – GPR119 activation, counter-screen for GPR151 activators | shares compounds with GPR151 ag | GPR119 PathHunter beta-arrestin cells, luminescence, 90 min; 0 = compound-well median, 100 = enzyme-acceptor control | activation, % at 11.2 µM | hit rate 0.3% among 6,700 | AID 1508611;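 active = mean percent activation in the counterscreen above 29.09%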;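 also: counterscreen on off-target GPR119 to flag nonselective hits from the GPR151 activator screen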
Numbers without * were called inactive.

`Cc1ccc(N2C(=O)CC(Nc3ccc(F)cc3)C2=O)c(Br)c1` (configuration not stated) gave GPR151 ag 15*, TEAD-YAP inh 8, MITF inh -19, FBW7 act 0, GPR151 confirm 0 and GPR119 ag 0.
For COc1cc(C2NC(=O)NC(C)=C2C(=O)Nc2ccccc2)ccc1O (configuration not stated) the results were GPR151 ag 0, TEAD-YAP inh -5, MITF inh 2 and FBW7 act 0.
`Cc1ccc(CNC(=O)CCCCCn2c(SCc3cc(C)ccc3C)nc3ccsc3c2=O)cc1` gave GPR151 ag 1, TEAD-YAP inh -2, MITF inh -6 and FBW7 act 0.
Screening CCOCCCNC(=O)C(NC(=O)c1ccc(=O)[nH]c1)c1ccccc1 (configuration not stated) returned GPR151 ag 5.0*, TEAD-YAP inh -6, MITF inh 3, FBW7 act 0, GPR151 confirm 1 and GPR119 ag 16.
Screening Cc1cc(C)n(C(=O)CSc2ccc(Cl)cc2)n1 returned GPR151 ag 7.8*, TEAD-YAP inh 8, MITF inh 15, FBW7 act 1, GPR151 confirm -1 and GPR119 ag -15.
O=C(NCc1cccnc1)C1CCN(C(=O)c2cccc(Cl)c2)CC1 was read as GPR151 ag 1, TEAD-YAP inh 5, MITF inh 6 and FBW7 act 0.
`CC(C)C(=O)Nc1c2c(nn1-c1ccc([N+](=O)[O-])cc1)CSC2` gave GPR151 ag 0, TEAD-YAP inh 3, MITF inh -3 and FBW7 act 0.
`COc1ccc(CNCC2CCCO2)c(OC)c1OC` (configuration not stated) gave GPR151 ag 5.9*, TEAD-YAP inh 5, MITF inh 6, FBW7 act 0, GPR151 confirm 0 and GPR119 ag 7.
Screening CC[C@H](C)[C@@H]1NC(=O)[C@H]2CN(Cc3cccc4ncccc34)CCN2C1=O returned GPR151 ag 0, TEAD-YAP inh 5, MITF inh 2 and FBW7 act 0.
O=C(Cc1cccs1)Nc1c2c(nn1-c1ccc(Cl)cc1)CSC2 was read as GPR151 ag 0, TEAD-YAP inh -11, MITF inh -1 and FBW7 act 0.
Screening O=C(NNC(=O)C1CCCCC1)c1cnccn1 returned GPR151 ag 0, TEAD-YAP inh -3, MITF inh 13 and FBW7 act 0.
Screening Cc1cc(F)ccc1NC(=O)CCNc1c(N2CCCC2)c(=O)c1=O returned GPR151 ag 5.0*, TEAD-YAP inh -3, MITF inh 14, FBW7 act 0, GPR151 confirm 0 and GPR119 ag -13.
CCN1CCN(c2ncnc3sc(C(=O)Nc4ccc(F)cc4)c(C)c23)CC1 was read as GPR151 ag 5.2*, TEAD-YAP inh -1, MITF inh 3, FBW7 act 0, GPR151 confirm 0 and GPR119 ag 6.
For Cc1csc(C(C)NC(=O)CCC2(Cc3cccc4ccccc34)CCC(=O)N2)n1 (configuration not stated) the results were GPR151 ag 1, TEAD-YAP inh 5, MITF inh 0 and FBW7 act 0.
`Cc1ccc(S(=O)(=O)N2CCCC2CNC(=O)Nc2ccc(Cl)cc2)cc1` (configuration not stated) gave GPR151 ag 6.0*, TEAD-YAP inh 4, MITF inh -6, FBW7 act 0, GPR151 confirm 0 and GPR119 ag -8.
Screening Cn1c(=O)[nH]c(=O)c2c1nc(NCCCN1CCOCC1)n2CCO returned GPR151 ag 10*, TEAD-YAP inh -6, MITF inh 0, FBW7 act 0, GPR151 confirm 0 and GPR119 ag 5.
`OCCNC(=S)Nc1ccccc1` gave GPR151 ag 0, TEAD-YAP inh -8, MITF inh 8 and FBW7 act 0.
For O=C(NCCCN1CCN(c2ccc(Cl)cc2)CC1)Nc1ccc(F)cc1 the results were GPR151 ag 0, TEAD-YAP inh -9, MITF inh -7 and FBW7 act 0.
CC(C)(C)Nc1nc(-c2cccc(Br)c2)cs1 was read as GPR151 ag 7.5*, TEAD-YAP inh -21, MITF inh -4, FBW7 act 0, GPR151 confirm 1 and GPR119 ag -9.
Screening COc1ccc(NC(=O)N2CCCCCC2)cc1OC returned GPR151 ag 5.5*, TEAD-YAP inh -3, MITF inh 15, FBW7 act 0, GPR151 confirm -2 and GPR119 ag -18.
For COc1ccc(NC(=S)Nc2ccc(S(N)(=O)=O)cc2)c(OC)c1 the results were GPR151 ag 0, TEAD-YAP inh -4, MITF inh 3 and FBW7 act 0.
COc1ccc(C(=O)N(CCCO)C(C)C(=O)NC2CCCCC2)cc1OC (configuration not stated) was read as GPR151 ag 5.1*, TEAD-YAP inh 4, MITF inh 15, FBW7 act 1, GPR151 confirm 1 and GPR119 ag 4.
O=C(Nc1ccc([N+](=O)[O-])cc1Cl)c1ccccc1Cl was read as GPR151 ag 8.1*, TEAD-YAP inh -11, MITF inh -18, FBW7 act 0, GPR151 confirm 1 and GPR119 ag 11.
`O=C(COc1ccc(F)cc1)Nc1nccs1` gave GPR151 ag -8, TEAD-YAP inh -16, MITF inh 7 and FBW7 act -1.
Screening Cc1cccn2c(=O)c(/C=C(\C#N)C(=O)N3CCCCC3)c(Oc3ccc(Cl)cc3)nc12 returned GPR151 ag 0, TEAD-YAP inh 7, MITF inh 14 and FBW7 act 0.
Screening Cc1c(C(=O)OC(C)C)sc(NC(=O)c2cc(Cl)ccc2Cl)c1C#N returned GPR151 ag 1, TEAD-YAP inh 4, MITF inh -1 and FBW7 act 0.
`NC(=O)C1(N2CCCCC2)CCN(C(=S)Nc2ccc(F)c(Cl)c2)CC1` gave GPR151 ag 5.1*, TEAD-YAP inh -1, MITF inh 13, FBW7 act 0, GPR151 confirm 0 and GPR119 ag 6.
Cc1cc(=O)n2nc(N3CCCC3C(=O)NCCCN3CCCCC3)sc2n1 (configuration not stated) was read as GPR151 ag 5.0*, TEAD-YAP inh -2, MITF inh 5, FBW7 act 0, GPR151 confirm 1 and GPR119 ag -13.

Source: PubChem BioAssay
